Our source for the outcome and AC50 values is PubChem BioAssay (EPA / NIEHS).

The nature of test [1]: ATG_PBREM_CIS: Attagene CIS-FACTORIAL HepG2 Assay for human Phenobarbital-responsive Enhancer Module (PBREM) (AID 2282955). Conditions: HepG2 PBREM cis-reporter, Attagene multiplexed transcription; actives raise or lower the signal. The method in brief: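 HepG2 cells transiently transfected with multiple cis-regulated reporter units measure endogenous transcription factor activity; 24 h compound exposure. Reporter mRNA quantified by RT-PCR, fluorescent labelling, HpaI digestion and capillary electrophoresis; bidirectional fit versus DMSO.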

The target in test [2] is Paired box protein Pax-6 (Homo sapiens) (UniProt P26367). Kind of test: ATG_Pax6_CIS: Attagene CIS-FACTORIAL HepG2 Assay for human Paired Box 6 (PAX6) (AID 2282956). Conditions: HepG2 CIS-FACTORIAL PAX6 reporter transcription, RNA readout; actives raise or lower the signal. In short, it runs like this:
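Multiplexed cis-reporter HepG2 system; 24 h treatment; reporter mRNA read by RT-PCR/CE fluorescence; bidirectional fit vs DMSO.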

Test [3] in a line: ATG_PXRE_CIS: Attagene CIS-FACTORIAL HepG2 Assay for human Pregnane X Receptor Element (PXRE) (AID 2282957). Conditions: HepG2 Attagene CIS-FACTORIAL PXRE reporter, mRNA; actives raise or lower the signal. In short, it runs like this:
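HepG2 cells transiently transfected with cis-element-driven multiplexed reporter units; after 24 h chemical exposure, reporter mRNA measured by RT-PCR, 6-FAM labelling, HpaI digestion and capillary electrophoresis. Bidirectional fitting relative to DMSO.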

Test [4] can be described thus: ATG_PPRE_CIS: Attagene CIS-FACTORIAL HepG2 Assay for human Peroxisome Proliferator-activated Response Element (PPRE) (AID 2282958). Conditions: HepG2 PPRE cis-element reporter, Attagene transcription factor profiling; actives raise or lower the signal. In short, it runs like this: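 HepG2 cells are transiently transfected with multiplexed cis-promoter reporter units to report endogenous PPAR activity. After 24 h dosing, reporter mRNA is read by RT-PCR and capillary electrophoresis. Fitting is bidirectional against DMSO.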

Test [5] in a line: ATG_RORE_CIS: Attagene CIS-FACTORIAL HepG2 Assay for human RAR-related Orphan Receptor Element (RORE) (AID 2282959). Conditions: HepG2 Attagene cis-factorial RORE reporter, mRNA; actives raise or lower the signal. In short, it runs like this:
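HepG2 cells carrying transiently transfected cis-regulated reporter units; RORE-driven reporter mRNA quantified 24 h post-dosing by RT-PCR, 6-FAM primer extension, HpaI digestion and capillary electrophoresis. Bidirectional fit versus DMSO.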

A short description of test [6]: ATG_Sox_CIS: Attagene CIS-FACTORIAL HepG2 Assay for human SRY-box transcription factor (SOX) (AID 2282960). Conditions: HepG2 Attagene cis-factorial SOX reporter, mRNA; actives raise or lower the signal. In short, it runs like this: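 HepG2 cells transiently transfected with multiple cis-regulated reporter units, then dosed for 24 h. Reporter mRNA quantified by RT-PCR, fluorescent labelling, HpaI digestion and capillary electrophoresis; bidirectional fit versus DMSO.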

The target of test [7] is Transcription factor Sp1 (Homo sapiens) (UniProt P08047). The experiment in a line: ATG_Sp1_CIS: Attagene CIS-FACTORIAL HepG2 Assay for human Specificity Protein 1 (Sp1) (AID 2282961). Conditions: HepG2 Sp1 cis-reporter transcription, actives raise or lower the signal. The method in brief: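 HepG2 cells transiently transfected with multiplexed cis-regulated reporter constructs, chemical exposure 24 h. Reporter mRNA quantified by RT-PCR with capillary electrophoresis; bidirectional fit relative to DMSO.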

Test [8] in a line: ATG_SREBP_CIS: Attagene CIS-FACTORIAL HepG2 Assay for human Sterol Regulatory Element Binding (SREBP) (AID 2282962). Conditions: HepG2 Attagene cis-factorial SREBP reporter, mRNA; actives raise or lower the signal. The method in brief:
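mRNA induction of transfected cis-promoter reporters in HepG2 cells, 24 h post-dose. Detection: RT-PCR with 6-FAM-labelled products, HpaI digest, capillary electrophoresis. DMSO served as negative control and baseline.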

Test [9] deals with Signal transducer and activator of transcription 3 (Homo sapiens) (UniProt P40763). The experiment in a line: ATG_STAT3_CIS: Attagene CIS-FACTORIAL HepG2 Assay for human Signal Transducer and Activator of Transcription 3 (STAT3) (AID 2282963). Conditions: HepG2, Attagene cis-factorial STAT3 reporter transcription; actives raise or lower the signal. The method in brief:
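HepG2 cells transiently transfected with multiple cis-element-driven reporter units report endogenous transcription factor activity. After 24 h compound exposure, reporter mRNA is measured by RT-PCR, 6-FAM labelling, HpaI digestion and capillary electrophoresis. Fitted bidirectionally versus DMSO.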

A short description of test [10]: ATG_TA_CIS: Attagene CIS-FACTORIAL HepG2 Assay for human TA Basal Promoter (AID 2282964). Conditions: HepG2 Attagene CIS-factorial TA basal promoter reporter; actives raise or lower the signal. In short, it runs like this: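 Fluorescence from labelled RT-PCR reporter fragments, separated by capillary electrophoresis, gives the signal. Cells: HepG2 transiently carrying multiple reporter units, 24 h chemical dosing. Gain or loss relative to DMSO.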

A short description of test [11]: ATG_TCF_b_cat_CIS: Attagene CIS-FACTORIAL HepG2 Assay for human T-Cell-Factor with beta-catenin (TCF/b-cat) (AID 2282965). Conditions: HepG2 TCF/beta-catenin cis-reporter transcription, actives raise or lower the signal. In short, it runs like this: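 HepG2, transient MRTU transfection, cis-element-driven reporters (endogenous TFs). 24 h compound exposure. Readout: reporter mRNA by RT-PCR + 6-FAM primer extension, HpaI digest, capillary electrophoresis. Gain/loss fit vs DMSO baseline.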

Test [12] is described as follows: ATG_TAL_CIS: Attagene CIS-FACTORIAL HepG2 Assay for human TAL Basal Promoter (AID 2282966).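 Further: background control endpoint measuring basal TAL promoter reporter mRNA not a specific factor.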 Conditions: HepG2 Attagene cis-factorial TAL promoter reporter; actives raise or lower the signal. The method in brief: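 HepG2 cells transiently transfected with multiplexed cis-promoter reporter units, dosed 24 h. Reporter mRNA quantified by RT-PCR, 6-FAM labelling, HpaI digestion and capillary electrophoresis; TAL basal promoter serves as background control, fitted bidirectionally versus DMSO.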

Test [13] is described as follows: ATG_TGFb_CIS: Attagene CIS-FACTORIAL HepG2 Assay for human Transforming Growth Factor (TGF) (AID 2282967). Conditions: HepG2 Attagene CIS TGFb reporter, mRNA transcription; actives raise or lower the signal. The method in brief: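 Bidirectional fitting relative to DMSO gave the endpoint. Underlying data: reporter mRNA from HepG2 cells carrying transiently transfected cis-regulated reporter constructs, harvested 24 h after dosing and analyzed by RT-PCR and capillary electrophoresis.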

A short description of test [14]: ATG_VDRE_CIS: Attagene CIS-FACTORIAL HepG2 Assay for human Vitamin D Receptor Element (VDRE) (AID 2282968). Conditions: HepG2 VDRE cis-reporter transcription, actives raise or lower the signal. The method in brief: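 Transiently transfected HepG2 cells carrying cis-regulated reporter transcription units were exposed for 24 h. Reporter mRNA was measured by RT-PCR with fluorescent labelling and capillary electrophoresis, and fitted in both directions against DMSO.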

For test [15], the target named is Nuclear receptor subfamily 1 group I member 3 (Homo sapiens) (UniProt Q14994). Kind of test: ATG_CAR_TRANS: Attagene TRANS-FACTORIAL HepG2 Assay for human Constitutive Androstane Receptor (CAR) (AID 2282969; active means hit-call score of the fitted dose curve at least 0.9, where 1 is the maximum;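 further: activators raise reporter mRNA above DMSO so AC50 marks induction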). Conditions: HepG2 Attagene TRANS-FACTORIAL CAR reporter. The method in brief:
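HepG2 cells transiently transfected with GAL4-UAS reporter units; TRANS format reads activity of exogenous chimeric NR-Gal4 protein. After 24 h dosing, reporter mRNA quantified by RT-PCR, 6-FAM labelling and capillary electrophoresis; gain of signal fitted against DMSO.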

Test [16] addresses Estrogen receptor (Homo sapiens) (UniProt P03372). Kind of test: ATG_ERa_TRANS: Attagene TRANS-FACTORIAL HepG2 Assay for human Estrogen Receptor alpha (ERa) (AID 2282970; active means hit-call score of the fitted dose curve at least 0.9, where 1 is the maximum). Conditions: HepG2 Attagene TRANS ERa GAL4 reporter, mRNA. In short, it runs like this: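 HepG2 cells transiently transfected with multiplexed GAL4-UAS reporter units read out chimeric NR-Gal4 activity. After 24 h compound exposure, reporter mRNA was quantified by RT-PCR, 6-FAM labeling, HpaI digestion and capillary electrophoresis, relative to DMSO.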

For test [17], the target named is X-box-binding protein 1 (Homo sapiens) (UniProt P17861). Kind of test: ATG_Xbp1_CIS: Attagene CIS-FACTORIAL HepG2 Assay for human X-box Binding Protein 1 (XBP1) (AID 2282972). Conditions: HepG2 XBP1 cis-element reporter, Attagene multiplex; actives raise or lower the signal. The method in brief:
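Fluorescence-labelled cDNA fragments from reporter transcripts, separated by capillary electrophoresis, give the signal. Source: HepG2 cells transfected with promoter-driven reporter units, harvested 24 h post-dose. DMSO served as reference for bidirectional curve fitting.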

Test [18] concerns the target Steroid hormone receptor ERR1 (Homo sapiens) (UniProt P11474). Kind of test: ATG_ERRa_TRANS: Attagene TRANS-FACTORIAL HepG2 Assay for human Estrogen-Related Receptor alpha (ERRa) (AID 2282971; active means hit-call score of the fitted dose curve at least 0.9, where 1 is the maximum). Conditions: HepG2 Attagene TRANS reporter, ERRa transactivation. In short, it runs like this: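 HepG2 cells transiently transfected with GAL4-UAS reporter units and chimeric NR-Gal4 constructs; after 24 hour compound incubation, reporter mRNA quantified by RT-PCR, fluorescent labelling and capillary electrophoresis, gain of signal versus DMSO.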

The nature of test [19]: ATG_M_19_TRANS: Attagene TRANS-FACTORIAL HepG2 Assay for M19 Transcription Factor (Internal Marker) (AID 2282974; active means hit-call score of the fitted dose curve at least 0.9, where 1 is the maximum). Conditions: HepG2 Attagene TRANS-FACTORIAL M19 internal marker reporter. In short, it runs like this: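 HepG2 transiently transfected with GAL4-UAS multiplex reporter constructs, exposed 24 h; reporter RNA quantified by RT-PCR, 6-FAM labeling, HpaI digestion and capillary electrophoresis; internal background marker fitted upward versus DMSO.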

Records with an inconclusive call do not appear. Activity calls are given as the source filed them. How the source made its calls, unless noted: active means hit-call score of the fitted dose curve at least 0.9, where 1 is the maximum; inactive means score below 0.9.

Transcription factor Sp1 (Homo sapiens), sequence (P08047 whole entry, looked up): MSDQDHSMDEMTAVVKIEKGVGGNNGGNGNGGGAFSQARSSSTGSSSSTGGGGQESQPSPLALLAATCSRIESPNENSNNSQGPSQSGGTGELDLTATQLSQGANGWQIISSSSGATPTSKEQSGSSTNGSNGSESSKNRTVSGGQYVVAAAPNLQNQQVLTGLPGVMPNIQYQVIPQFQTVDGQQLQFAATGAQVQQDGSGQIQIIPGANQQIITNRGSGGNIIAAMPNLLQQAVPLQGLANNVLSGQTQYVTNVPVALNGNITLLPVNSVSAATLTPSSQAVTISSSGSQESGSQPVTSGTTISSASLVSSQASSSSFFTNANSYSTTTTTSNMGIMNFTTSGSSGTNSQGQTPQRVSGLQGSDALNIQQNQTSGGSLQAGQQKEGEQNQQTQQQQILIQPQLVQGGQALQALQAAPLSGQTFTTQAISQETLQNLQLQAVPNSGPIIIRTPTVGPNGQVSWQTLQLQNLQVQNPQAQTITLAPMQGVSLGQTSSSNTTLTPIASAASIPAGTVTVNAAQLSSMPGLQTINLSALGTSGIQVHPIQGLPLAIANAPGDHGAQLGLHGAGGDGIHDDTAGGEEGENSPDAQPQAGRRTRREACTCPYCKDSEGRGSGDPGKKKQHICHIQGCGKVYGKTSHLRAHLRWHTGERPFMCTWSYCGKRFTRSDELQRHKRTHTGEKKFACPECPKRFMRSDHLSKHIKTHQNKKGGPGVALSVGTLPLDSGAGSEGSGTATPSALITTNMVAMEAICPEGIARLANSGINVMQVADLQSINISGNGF
Paired box protein Pax-6 (Homo sapiens), sequence (P26367 whole entry, looked up): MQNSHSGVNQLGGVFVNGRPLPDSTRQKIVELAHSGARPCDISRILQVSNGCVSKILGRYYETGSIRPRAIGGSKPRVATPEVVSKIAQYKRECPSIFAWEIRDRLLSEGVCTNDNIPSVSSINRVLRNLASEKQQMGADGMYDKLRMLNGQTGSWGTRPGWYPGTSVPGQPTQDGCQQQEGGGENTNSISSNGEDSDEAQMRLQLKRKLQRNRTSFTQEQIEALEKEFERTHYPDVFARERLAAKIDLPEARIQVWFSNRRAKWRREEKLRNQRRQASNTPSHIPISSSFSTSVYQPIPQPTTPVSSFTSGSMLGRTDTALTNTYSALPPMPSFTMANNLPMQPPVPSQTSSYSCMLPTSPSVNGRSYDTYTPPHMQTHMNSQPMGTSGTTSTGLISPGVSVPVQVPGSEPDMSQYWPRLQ
Estrogen receptor (Homo sapiens), sequence (P03372 whole entry, looked up, the tested form may be a part): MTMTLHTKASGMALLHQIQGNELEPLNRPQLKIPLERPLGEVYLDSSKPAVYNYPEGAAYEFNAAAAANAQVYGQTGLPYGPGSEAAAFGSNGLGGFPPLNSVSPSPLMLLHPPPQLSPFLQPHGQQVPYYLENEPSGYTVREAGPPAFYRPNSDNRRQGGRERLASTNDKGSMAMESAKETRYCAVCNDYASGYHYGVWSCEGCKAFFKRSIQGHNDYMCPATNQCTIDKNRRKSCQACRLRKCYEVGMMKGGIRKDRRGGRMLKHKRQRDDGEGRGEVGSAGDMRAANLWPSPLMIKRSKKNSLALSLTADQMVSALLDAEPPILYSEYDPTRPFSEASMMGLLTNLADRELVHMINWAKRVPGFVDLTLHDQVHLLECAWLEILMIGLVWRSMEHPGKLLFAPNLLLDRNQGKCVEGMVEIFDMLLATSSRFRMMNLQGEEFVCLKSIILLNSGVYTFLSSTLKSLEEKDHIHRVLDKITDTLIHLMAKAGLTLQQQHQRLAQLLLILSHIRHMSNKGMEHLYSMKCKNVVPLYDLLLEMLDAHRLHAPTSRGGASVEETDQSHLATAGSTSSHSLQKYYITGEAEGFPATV
X-box-binding protein 1 (Homo sapiens), sequence (P17861 whole entry, looked up, the tested form may be a part): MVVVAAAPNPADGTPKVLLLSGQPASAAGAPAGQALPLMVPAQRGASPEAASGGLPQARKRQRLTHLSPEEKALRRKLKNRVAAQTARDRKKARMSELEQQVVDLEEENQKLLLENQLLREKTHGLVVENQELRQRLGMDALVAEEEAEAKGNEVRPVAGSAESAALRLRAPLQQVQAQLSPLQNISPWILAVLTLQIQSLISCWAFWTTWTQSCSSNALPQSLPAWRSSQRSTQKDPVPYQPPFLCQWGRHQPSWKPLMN
Signal transducer and activator of transcription 3 (Homo sapiens), sequence (P40763 whole entry, looked up): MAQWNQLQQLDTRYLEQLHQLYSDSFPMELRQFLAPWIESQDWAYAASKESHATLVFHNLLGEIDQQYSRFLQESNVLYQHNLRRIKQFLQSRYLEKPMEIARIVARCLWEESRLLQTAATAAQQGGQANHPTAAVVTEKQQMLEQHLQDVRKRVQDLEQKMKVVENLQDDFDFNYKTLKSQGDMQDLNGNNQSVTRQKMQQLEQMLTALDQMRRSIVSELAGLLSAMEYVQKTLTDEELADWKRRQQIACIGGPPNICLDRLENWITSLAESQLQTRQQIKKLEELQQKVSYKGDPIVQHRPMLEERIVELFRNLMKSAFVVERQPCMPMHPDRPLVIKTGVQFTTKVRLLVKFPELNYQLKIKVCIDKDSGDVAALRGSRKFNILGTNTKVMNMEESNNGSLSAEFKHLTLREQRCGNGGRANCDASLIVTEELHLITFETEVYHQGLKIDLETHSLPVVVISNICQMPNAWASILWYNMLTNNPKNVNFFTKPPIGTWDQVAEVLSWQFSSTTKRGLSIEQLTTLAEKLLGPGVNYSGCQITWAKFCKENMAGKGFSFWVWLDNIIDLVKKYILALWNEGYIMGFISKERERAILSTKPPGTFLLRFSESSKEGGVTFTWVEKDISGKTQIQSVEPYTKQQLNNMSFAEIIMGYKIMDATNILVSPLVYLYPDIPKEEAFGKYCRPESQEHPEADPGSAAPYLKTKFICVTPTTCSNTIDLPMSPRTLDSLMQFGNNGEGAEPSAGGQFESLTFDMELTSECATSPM
Nuclear receptor subfamily 1 group I member 3 (Homo sapiens), sequence (Q14994 whole entry, looked up, the tested form may be a part): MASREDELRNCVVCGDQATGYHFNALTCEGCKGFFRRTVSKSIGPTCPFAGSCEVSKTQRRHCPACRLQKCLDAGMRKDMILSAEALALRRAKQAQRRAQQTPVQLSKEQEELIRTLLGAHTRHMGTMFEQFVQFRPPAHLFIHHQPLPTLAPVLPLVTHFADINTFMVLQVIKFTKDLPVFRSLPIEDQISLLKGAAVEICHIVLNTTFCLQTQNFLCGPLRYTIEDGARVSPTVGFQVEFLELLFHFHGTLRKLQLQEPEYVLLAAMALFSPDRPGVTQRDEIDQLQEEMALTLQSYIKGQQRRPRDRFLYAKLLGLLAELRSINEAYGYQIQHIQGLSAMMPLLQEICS
Steroid hormone receptor ERR1 (Homo sapiens), sequence (P11474 whole entry, looked up, the tested form may be a part): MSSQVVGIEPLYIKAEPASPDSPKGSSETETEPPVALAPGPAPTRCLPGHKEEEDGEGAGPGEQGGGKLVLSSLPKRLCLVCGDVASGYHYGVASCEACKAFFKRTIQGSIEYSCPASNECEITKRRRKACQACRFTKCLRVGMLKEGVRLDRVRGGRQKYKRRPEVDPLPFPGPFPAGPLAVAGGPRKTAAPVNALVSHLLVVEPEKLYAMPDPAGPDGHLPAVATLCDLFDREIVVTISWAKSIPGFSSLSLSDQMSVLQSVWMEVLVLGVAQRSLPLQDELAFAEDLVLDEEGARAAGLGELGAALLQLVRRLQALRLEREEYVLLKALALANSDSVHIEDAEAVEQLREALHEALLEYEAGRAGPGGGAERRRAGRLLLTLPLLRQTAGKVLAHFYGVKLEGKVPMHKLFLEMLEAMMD

With `CC1(C)C(C(=O)OC(C#N)c2cccc(Oc3ccccc3)c2)C1(C)C` (centres undefined), the outcome in test [1], in test [2], in test [5], in [6], in test [7] and in test [8] was inactive. The compound was classed as inactive in test [9], in test [10], in test [11], in test [12], in [13] and in test [15]. Further, in [17], the outcome was inactive. Besides, the AC50 (in general, the concentration at which the activity in the assay is half-maximal) is 1.74 µM (active) in test [3], 11 µM (active) in test [4], 6.46 µM (active) in [14] and 21.3 µM (active) in [16].
For the compound `C=C(C)CN(CC)c1c([N+](=O)[O-])cc(C(F)(F)F)cc1[N+](=O)[O-]`, the AC50 was 13.3 µM (active) in test [1], 9.5 µM (active) in [3], 25.1 µM (active) in test [14] and 30.7 µM (active) in [16]. In addition, the outcome in [2], in test [4], in [5], in [6], in [7] and in test [8] was inactive. Moreover, the compound was classed as inactive in [9], in test [10], in test [11], in test [12], in test [13] and in [18]. For the same compound, the outcome in test [17] and in test [19] was inactive.
As for `O=C(O)c1c(Cl)ccc2cc(Cl)cnc12`, the result in [1], in test [2], in [3], in [4], in test [5] and in [6] was inactive. Moreover, the call in test [7], in [8], in [9], in [10], in test [11] and in [12] was inactive. Further, the compound was called inactive in test [13], in [16], in test [17] and in test [19].
For the compound `Nc1cnn(-c2ccccc2)c(=O)c1Cl`, the result in test [1], in [2], in test [4], in test [5], in test [6] and in test [7] was inactive. In addition, the compound was called inactive in test [8], in [9], in [10], in test [11], in [12] and in [13]. Further, the outcome in test [14], in test [15], in test [16], in test [17] and in test [19] was inactive. In addition, in [3], the AC50 is 81.5 µM (active).
As for `Cc1c(COC(=O)[C@@H]2[C@H](/C=C(\Cl)C(F)(F)F)C2(C)C)cccc1-c1ccccc1`, the AC50 was 11.4 µM (active) in test [1], 2.31 µM (active) in test [3], 12.6 µM (active) in [14] and 14.9 µM (active) in test [16]. The result in [2], in [4], in test [5], in test [6], in test [7] and in test [8] was inactive. Besides, the call in test [9], in [10], in test [11], in test [12], in test [13] and in test [17] was inactive. The compound was classed as inactive in test [19].
For the compound `CCSC(=O)N1CCCCCC1`, the outcome in test [1], in test [2], in [4], in [5], in [6] and in [7] was inactive. Besides, the call in test [8], in [9], in test [10], in test [11], in test [12] and in [13] was inactive. Moreover, the call in test [16], in [18], in test [17] and in [19] was inactive. The AC50 in test [3] was 15.9 µM (active).
For the compound `CCOc1nc(F)cc2nc(S(=O)(=O)Nc3c(Cl)cccc3Cl)nn12`, the result in [1], in test [2], in test [4], in test [5], in test [6] and in test [7] was inactive. In addition, the outcome in test [8], in test [9], in test [10], in [11], in test [12] and in [13] was inactive. The outcome in test [14], in test [17] and in test [19] was inactive. Moreover, the AC50 in [3] is 10.1 µM (active).
